A selection: hits, their analogues and other compounds. The true share with any hit is near 2.2%.
KLF5 inhibitor = suppresses KLF5 promoter-driven expression; AID 1700; inhibition, % at 5 µM; actives 0.23% (n = 290,000); DLD-1 KLF5 promoter-luciferase reporter, luminescence;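 active = inhibition above a per-plate limit of that plate's mean compound inhibition plus 3 SD, cut at about 60% in these data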;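 also: 0% = DMSO wells and 100% = LY294002 at 200 µM; higher means less KLF5 promoter-driven luciferase light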
BaF3 parental = counter-screen for JAK2V617F inhibitors: parental Ba/F3 viability inhibitors | CellTiter-Glo ATP luminescence | inhibition, % at 5.6 µM | actives 1.1% (n = 220,000) | AID 1486;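 active = inhibition above a per-campaign cutoff, the mean inhibition of all tested compounds plus 3 SD, cut at about 27% in these data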;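 also: 0% = DMSO wells and 100% = JAK Inhibitor I control wells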
Ba/F3 V617F tox = loss of viability in JAK2V617F-driven Ba/F3 cells | Ba/F3 EpoR-JAK2V617F viability, ATP luminescence | inhibition, % at 5.6 µM | actives 1.1% (n = 220,000) | AID 1446;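 active = inhibition above the campaign mean plus 3 SD over all tested compounds, cut at about 24% in these data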;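 also: cytokine-independent growth of Ba/F3 cells driven by EpoR plus mutant JAK2; 0% = DMSO-treated cells and 100% = JAK inhibitor I control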
aSyn 5UTR inh = MLPCN primary screen, SNCA 5' untranslated region; alpha-synuclein 5'UTR reporter, inhibitor activity; inhibition, % (tested at 7.5 µM); actives 0.82% (n = 300,000); AID 1813; in the data active = inhibition above about 60%;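 also: H4 neuroglioblastoma cells stably carrying SNCA 5'UTR luciferase fusion; 0% = DMSO wells and 100% = positive control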
IEC-6 cytotox = IEC-6 cytotoxicity, counter-screen for KLF5 inhibitors | luminescence viability | inhibition, % at 5 µM | actives 0.78% (n = 290,000) | AID 1825; in the data active = inhibition above about 22%;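 also: 0% = plate median of test compound wells and 100% = cytotoxic reference compound wells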
APP transl inh = APP translation inhibition; actives 0.82% (n = 190,000); SH-SY5Y APP 5'UTR-luciferase reporter, luminescence; inhibition, % at 2 µM;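 active = inhibition above a set limit, derived from the sample mean plus 3 SD, cut at about 45% in these data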
* hit, by the source's call; . = no result shown.

SMILES | KLF5 inhibitor | BaF3 parental | Ba/F3 V617F tox | aSyn 5UTR inh | IEC-6 cytotox | APP transl inh
O=C(COc1ccc(-n2cnnn2)cc1)NC1CCCCC1 | -26 | 1 | 0 | 7 | 1 | 74*
Cc1ccc(-c2cc(=O)c3ccccc3[nH]2)cc1 | -13 | 8 | 2 | -77 | 11 | -14
COc1ccc(CNC(=O)CSc2nnc(-c3cccnc3)n2N)cc1 | 5 | 82* | 6 | 28 | 0 | 0
Cc1ccccc1S(=O)(=O)Cc1ccc(C(=O)N2CCN(c3cccc(C)c3C)CC2)o1 | 5 | 4 | 1 | 101* | 18 | 20
CNC(C)C#Cc1c(-c2cc(OC)c(OC)c(OC)c2)noc1C (centres undefined) | 17 | . | . | -39 | 0 | .
Cc1cccc2c3c([nH]c12)CCN(C)C3 | -11 | . | . | -13 | 0 | .
O=C(Oc1c(CN2CCOCC2)cc(Cl)c2cccnc12)c1ccccc1F | -8 | 4 | 0 | 106* | -1 | 75*
CNC(=S)N/N=C(\C)c1ccc(N2CCOCC2)cc1 | 22 | 41* | 96* | -55 | 4 | -31
CCOc1ccc(-c2cc(CCCC(=O)Nc3cc(OC)ccc3OC)no2)cc1 | -12 | -2 | -5 | 83* | 4 | 34
CC1CN(S(=O)(=O)c2ccc(C(=O)Nc3nnc(-c4ccc5c(c4)CCCC5)o3)cc2)CC(C)O1 (centres undefined) | -26 | 7 | 1 | 76* | 5 | 14
COc1cccc(/C=N/NC(=O)c2cc3c(OC)cccc3[nH]2)c1OC | -4 | 6 | 1 | -4 | -1 | 2
O=[N+]([O-])c1ccc(N/N=C/c2sc(N3CCOCC3)nc2-c2ccccc2)c(S(=O)(=O)Nc2ccc(Cl)cc2)c1 | -26 | 7 | 2 | 76* | 7 | 6
CCCCCCCn1c2c(c(=N)c3ccccc31)CCC2 | -12 | 78* | 99* | 79* | 34* | 7
O=C(C1CC1)N1CCN(c2ccc(O)cc2)CC1 | -6 | . | . | -5 | 2 | .
O=C(O)c1ccc2c(c1)C(=O)N(c1cccc3ccccc13)C2=O | -22 | . | . | 8 | -1 | .
CCCNC(=O)c1ccc2c(c1)nc(C)n2-c1cccc(Cl)c1 | -23 | . | . | -39 | 0 | .
O=C(CCCn1c(=S)[nH]c2cc3c(cc2c1=O)OCO3)N1CCN(c2ncccn2)CC1 | 5 | 57* | 64* | 31 | -3 | -7
CCOC(=O)CN(c1ccccn1)S(=O)(=O)c1ccc(OC)cc1 | -11 | 2 | -4 | 22 | 3 | -7
Cc1sc(N/N=C/c2cc([N+](=O)[O-])ccc2O)nc1-c1ccccc1 | -19 | 2 | 4 | -30 | 8 | 50*
CCN(CC)c1ccc(/C=N/NC(=O)CCC(=O)NCc2ccccc2)c(O)c1 | 26 | 6 | -1 | 33 | 2 | 52*
Cc1ccc(-n2nc3c(N4CCC(C(=O)NCCc5cccs5)CC4)nnc(C)c3c2C)cc1 | -30 | . | . | 90* | 17 | .
COCCn1c(C)cc(C2=NNC(=NC3CC3)SC2)c1C | 79* | 5 | -2 | 112* | -8 | 88*
CC(O)[C@H]1CNCCN1CCc1cccc(F)c1 (some centres undefined) | . | . | . | -1 | . | .
COc1cccc(NC(=O)CCC(=O)Nc2cc(OC)c(NC(=O)c3cccs3)cc2OC)c1 | -20 | . | . | -4 | -3 | .
CC1CCC(NC(=O)CCS(=O)(=O)c2ccc3c(c2)CCN3C(=O)C2CC2)CC1 (centres undefined) | -12 | . | . | -5 | 9 | .
SMILES | KLF5 inhibitor | BaF3 parental | Ba/F3 V617F tox | aSyn 5UTR inh | IEC-6 cytotox | APP transl inh
O=c1cc(O)n(Cc2ccc(F)cc2)c(=O)[nH]1 | -41 | . | . | -22 | -10 | .
CCOC(=O)c1ccc(NC(=O)c2nc(SC)ncc2Cl)cc1 | -18 | . | . | -5 | -5 | .
CNc1cc(-n2nc(C)cc2-c2ccccc2)ncn1 | -18 | 2 | -2 | 27 | 7 | -6
O=C(c1ccc(CN2CCc3ccccc3C2)cc1)N1CCN(c2ccccc2)CC1 | 12 | 3 | -1 | -12 | -8 | -10
Cn1c2c(c(=O)[nH]c1=O)C(c1cccc(O)c1)C1=C(N2)c2ccccc2C1=O (centres undefined) | 2 | 16 | 35* | . | 2 | 28
Cc1onc(-c2ccccc2)c1C(=O)Nc1ccccc1N1CCOCC1 | -20 | 6 | 1 | 12 | -2 | -9
N=c1n(Cc2ccc(Cl)cc2)c2ccccc2n1CC(O)COc1ccccc1 (centres undefined) | -3 | 36* | 12 | 0 | -5 | -6
Cc1ccc(-n2nc3cc(C)c(NC(=S)NC(=O)/C=C/c4ccco4)cc3n2)cc1 | -55 | 63* | 68* | -257 | 3 | -43
